Our source for the outcome and AC50 values is PubChem BioAssay (EPA / NIEHS).

Structures are written as SMILES. Inconclusive results are not listed. The source made the active and inactive calls. Rule for the calls, unless noted: active = hit-call score of the fitted dose curve at least 0.9, where 1 is the maximum; inactive = score below 0.9.

Assay [1] is described as follows: ATG_GRE_CIS: Attagene CIS-FACTORIAL HepG2 Assay for human Glucocorticoid Response Elements (GRE) (AID 2282947). Particulars: HepG2 GRE cis-reporter, Attagene multiplex mRNA; actives raise or lower the signal. Put shortly:
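Reporter transcripts read by RT-PCR with capillary electrophoresis fluorescence after a 24 h chemical exposure of HepG2 cells transiently transfected with multiple cis-element reporter units. Gain or loss fitted against DMSO.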

The target in assay [2] is Hypoxia-inducible factor 1-alpha (Homo sapiens) (UniProt Q16665). Put plainly: ATG_HIF1a_CIS: Attagene CIS-FACTORIAL HepG2 Assay for human Hypoxia Inducible Factor 1 (HIF1A) (AID 2282951). The following applies: HepG2 Attagene cis-factorial HIF1a reporter transcription; actives raise or lower the signal. The procedure, abridged: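 HepG2 cells transiently transfected with multiplexed cis-promoter reporter units; reporter mRNA read 24 h after dosing by RT-PCR, 6-FAM primer-extension labelling, HpaI digestion and capillary electrophoresis. Bidirectional fit versus DMSO baseline.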

For assay [3], the target named is Transcription factor Sp1 (Homo sapiens) (UniProt P08047). Description: ATG_Sp1_CIS: Attagene CIS-FACTORIAL HepG2 Assay for human Specificity Protein 1 (Sp1) (AID 2282961). Particulars: HepG2 Sp1 cis-reporter transcription, actives raise or lower the signal. Put shortly: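 HepG2 cells transiently transfected with multiple reporter transcription units driven by cis-regulatory elements; Sp1-responsive reporter mRNA measured 24 h after dosing by RT-PCR and capillary electrophoresis fluorescence, fitted bidirectionally against DMSO baseline.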

Assay [4] has as its target Signal transducer and activator of transcription 3 (Homo sapiens) (UniProt P40763). Description: ATG_STAT3_CIS: Attagene CIS-FACTORIAL HepG2 Assay for human Signal Transducer and Activator of Transcription 3 (STAT3) (AID 2282963). The following applies: HepG2, Attagene cis-factorial STAT3 reporter transcription; actives raise or lower the signal. The procedure, abridged:
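Readout is reporter transcript quantified by RT-PCR and capillary electrophoresis, with 6-FAM primer extension and HpaI digestion. Total RNA is taken 24 h after dosing transiently transfected HepG2 carrying cis-regulated reporter units. Bidirectional fit against DMSO.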

Assay [5] in a line: ATG_TA_CIS: Attagene CIS-FACTORIAL HepG2 Assay for human TA Basal Promoter (AID 2282964). Particulars: HepG2 Attagene CIS-factorial TA basal promoter reporter; actives raise or lower the signal. Put shortly: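 HepG2 cells transiently transfected with multiplexed cis-promoter reporter units, dosed 24 h. Reporter mRNA measured by RT-PCR, 6-FAM labelling, HpaI digestion and capillary electrophoresis; bidirectional fit versus DMSO baseline, serving as background control.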

Assay [6] in a line: ATG_TCF_b_cat_CIS: Attagene CIS-FACTORIAL HepG2 Assay for human T-Cell-Factor with beta-catenin (TCF/b-cat) (AID 2282965). The following applies: HepG2 TCF/beta-catenin cis-reporter transcription, actives raise or lower the signal. Put shortly:
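Endogenous TCF/LEF activity read as reporter transcript level via RT-PCR and capillary electrophoresis fluorescence in transfected HepG2, 24 h exposure; gain or loss of signal fitted against DMSO controls.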

Assay [7] is described as follows: ATG_TAL_CIS: Attagene CIS-FACTORIAL HepG2 Assay for human TAL Basal Promoter (AID 2282966).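 Note: background control endpoint measuring basal TAL promoter reporter mRNA not a specific factor.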 The following applies: HepG2 Attagene cis-factorial TAL promoter reporter; actives raise or lower the signal. The procedure, abridged:
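Endogenous transcription-factor activity is sensed in HepG2 cells through transfected cis-promoter reporter constructs. After 24 h dosing, reporter transcripts are quantified by RT-PCR and capillary electrophoresis. Gain or loss of signal is fitted relative to DMSO.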

Assay [8] in a line: ATG_TGFb_CIS: Attagene CIS-FACTORIAL HepG2 Assay for human Transforming Growth Factor (TGF) (AID 2282967). The following applies: HepG2 Attagene CIS TGFb reporter, mRNA transcription; actives raise or lower the signal. Put shortly: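 HepG2 cells transiently transfected with cis-promoter-driven multiplexed reporter units; 24 h compound exposure. Reporter mRNA measured by RT-PCR, 6-FAM labeling, HpaI digestion and capillary electrophoresis; bidirectional fit versus DMSO baseline.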

Assay [9] in a line: ATG_VDRE_CIS: Attagene CIS-FACTORIAL HepG2 Assay for human Vitamin D Receptor Element (VDRE) (AID 2282968). The following applies: HepG2 VDRE cis-reporter transcription, actives raise or lower the signal. Put shortly:
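Readout is VDRE-driven reporter mRNA reflecting endogenous factor activity in human HepG2 cells, sampled 24 h post-dose. Quantification used labelled RT-PCR products separated by capillary electrophoresis; bidirectional analysis relative to DMSO.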

For assay [10], the target named is X-box-binding protein 1 (Homo sapiens) (UniProt P17861). Description: ATG_Xbp1_CIS: Attagene CIS-FACTORIAL HepG2 Assay for human X-box Binding Protein 1 (XBP1) (AID 2282972). The following applies: HepG2 XBP1 cis-element reporter, Attagene multiplex; actives raise or lower the signal. The procedure, abridged:
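Read-out: fluorescent reporter mRNA fragments resolved by capillary electrophoresis after RT-PCR. Human HepG2 liver cells carried transfected cis-promoter reporter units and were exposed to chemicals for 24 hours. Gain or loss of signal fitted relative to DMSO baseline.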

The target in assay [11] is Transcriptional activator Myb (Homo sapiens) (UniProt P10242). Description: ATG_Myb_CIS: Attagene CIS-FACTORIAL HepG2 Assay for human Myeloblastosis (Myb) Proto-Oncogene Transcription Factor (AID 2282986). The following applies: HepG2 Attagene CIS-FACTORIAL Myb reporter transcription; actives raise or lower the signal. Put shortly:
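HepG2 cells were transiently transfected with cis-regulated multiple reporter transcription units reflecting endogenous Myb activity, then exposed to compound for 24 hours. Reporter mRNA was measured by RT-PCR with capillary electrophoresis; bidirectional fitting versus DMSO baseline.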

For assay [12], the target named is Myc proto-oncogene protein (Homo sapiens) (UniProt P01106). Put plainly: ATG_Myc_CIS: Attagene CIS-FACTORIAL HepG2 Assay for human Myelocytomatosis (Myc) Proto-Oncogene Transcription Factor (AID 2282990). Particulars: HepG2, Attagene cis-reporter transcription factor activity; actives raise or lower the signal. The procedure, abridged:
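After 24 h chemical treatment of HepG2 cells carrying multiplexed cis-regulated reporter constructs, reporter transcripts quantified by RT-PCR and capillary electrophoresis of fluorescent fragments. Gain or loss fitted against DMSO baseline.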

Assay [13] in a line: ATG_NRF2_ARE_CIS: Attagene CIS-FACTORIAL HepG2 Assay for human Nuclear Factor Erythroid 2 Related Factor 2 (NFR2) response to Antioxidant Response Elements (ARE) (AID 2282992). Particulars: HepG2 Attagene ARE/NRF2 reporter, transcription factor activity; actives raise or lower the signal. Put shortly:
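Readout: reporter mRNA quantified by RT-PCR plus FAM-labelled primer extension, HpaI digestion and capillary electrophoresis, 24 h after dosing transfected HepG2 cells. Gain or loss of signal is fitted bidirectionally against DMSO baseline.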

A short description of assay [14]: ATG_Oct_MLP_CIS: Attagene CIS-FACTORIAL HepG2 Assay for human Octamer-Binding Transcription Factor (Oct) (AID 2282993). Particulars: HepG2 Attagene cis-factorial Oct reporter, mRNA; actives raise or lower the signal. The procedure, abridged:
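HepG2 cells transiently transfected with cis-promoter-driven multiplexed reporter transcription units, dosed for 24 h. Reporter mRNA quantified by RT-PCR, fluorescent labelling, HpaI digestion and capillary electrophoresis; bidirectional fits versus DMSO baseline.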

Assay [15] has as its target Cellular tumor antigen p53 (Homo sapiens) (UniProt P04637). Put plainly: ATG_p53_CIS: Attagene CIS-FACTORIAL HepG2 Assay for human p53 Transcription Factor (AID 2282994). The following applies: HepG2 p53 cis-element reporter, Attagene mRNA; actives raise or lower the signal. The procedure, abridged:
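Read-out: reporter mRNA by RT-PCR plus capillary electrophoresis with fluorescence detection. Human HepG2 liver cells carried transfected multi-reporter cis-element constructs, dosed 24 h. Gain or loss of signal fitted bidirectionally against DMSO control.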

The target is the same in assay [16]. Description: TOX21_p53_BLA_p4_ratio: Tox21 HCT-116 p53 Agonism Beta-lactamase Assay, Ratio, Phase 4 (AID 2283601; active = hit-call score of the fitted dose curve at least 0.9, where 1 is the maximum). Put shortly: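 Signal is the blue/green (460nm/530nm) ratio of cleaved versus uncleaved CCF4-AM substrate, read after 2 h substrate loading. Cells were HCT116 carrying the p53-responsive beta-lactamase reporter, dosed 16 h at 37C, 5% CO2; CellTiter-Glo measured in parallel.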

The target of assay [17] is Aryl hydrocarbon receptor (Homo sapiens) (UniProt P35869). Description: ATG_Ahr_CIS: Attagene CIS-FACTORIAL HepG2 Assay for human Aryl Hydrocarbon Receptor (Ahr) (AID 2282930). The following applies: HepG2 AhR cis-factorial reporter transcription; actives raise or lower the signal. The procedure, abridged: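 Reporter mRNA levels, quantified by RT-PCR and fluorescent capillary electrophoresis, reflect endogenous AhR transcriptional activity in HepG2 cells carrying transfected cis-promoter reporter constructs. Readout at 24 h post-dose; gain or loss fitted against DMSO baseline.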

The nature of assay [18]: ATG_M_32_TRANS: Attagene TRANS-FACTORIAL HepG2 Assay for M32 Transcription Factor (Internal Marker) (AID 2282984; active = hit-call score of the fitted dose curve at least 0.9, where 1 is the maximum). The following applies: HepG2 Attagene TRANS M32 internal marker reporter. The procedure, abridged: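 Internal background reporter in transfected HepG2: after 24 h chemical exposure, RNA reverse-transcribed, reporter cDNA amplified, fluorescently labelled and HpaI-cut, then sized by capillary electrophoresis. Gain of signal fitted against DMSO control.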

Assay [19] can be described thus: ATG_NFI_CIS: Attagene CIS-FACTORIAL HepG2 Assay for human Nuclear Factor I (NFI) (AID 2282989). The following applies: HepG2 cis-regulatory reporter, NFI response element transcription; actives raise or lower the signal. Put shortly:
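HepG2 cells transiently transfected with cis-element-driven multiplexed reporter transcription units, dosed for 24 h. Reporter mRNA quantified by RT-PCR, fluorescent labelling, HpaI digestion and capillary electrophoresis; bidirectional fit versus DMSO baseline.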

In assay [20] the target is Peroxisome proliferator-activated receptor gamma (Homo sapiens) (UniProt P37231). Put plainly: ATG_PPARg_TRANS: Attagene TRANS-FACTORIAL HepG2 Assay for human Peroxisome Proliferator-activated Receptor-gamma (PPARg) (AID 2283007; active = hit-call score of the fitted dose curve at least 0.9, where 1 is the maximum). Put shortly:
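HepG2 cells transiently transfected with multiplexed GAL4-UAS reporter units and exogenous chimeric NR-Gal4 proteins; reporter mRNA quantified after 24 h compound exposure by RT-PCR, fluorescent labelling, HpaI digestion and capillary electrophoresis; gain-of-signal fitted versus DMSO baseline.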

Chain of X-box-binding protein 1 (Homo sapiens) (P17861 whole entry, looked up, the tested form may be a part): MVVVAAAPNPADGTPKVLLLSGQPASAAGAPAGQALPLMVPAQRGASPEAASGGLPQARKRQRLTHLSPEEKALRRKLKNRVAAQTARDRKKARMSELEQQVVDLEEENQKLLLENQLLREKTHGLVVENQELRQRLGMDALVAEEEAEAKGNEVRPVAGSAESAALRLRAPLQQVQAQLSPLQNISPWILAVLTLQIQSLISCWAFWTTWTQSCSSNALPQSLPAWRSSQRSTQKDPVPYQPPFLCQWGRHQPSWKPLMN
Chain of Aryl hydrocarbon receptor (Homo sapiens) (P35869 whole entry, looked up): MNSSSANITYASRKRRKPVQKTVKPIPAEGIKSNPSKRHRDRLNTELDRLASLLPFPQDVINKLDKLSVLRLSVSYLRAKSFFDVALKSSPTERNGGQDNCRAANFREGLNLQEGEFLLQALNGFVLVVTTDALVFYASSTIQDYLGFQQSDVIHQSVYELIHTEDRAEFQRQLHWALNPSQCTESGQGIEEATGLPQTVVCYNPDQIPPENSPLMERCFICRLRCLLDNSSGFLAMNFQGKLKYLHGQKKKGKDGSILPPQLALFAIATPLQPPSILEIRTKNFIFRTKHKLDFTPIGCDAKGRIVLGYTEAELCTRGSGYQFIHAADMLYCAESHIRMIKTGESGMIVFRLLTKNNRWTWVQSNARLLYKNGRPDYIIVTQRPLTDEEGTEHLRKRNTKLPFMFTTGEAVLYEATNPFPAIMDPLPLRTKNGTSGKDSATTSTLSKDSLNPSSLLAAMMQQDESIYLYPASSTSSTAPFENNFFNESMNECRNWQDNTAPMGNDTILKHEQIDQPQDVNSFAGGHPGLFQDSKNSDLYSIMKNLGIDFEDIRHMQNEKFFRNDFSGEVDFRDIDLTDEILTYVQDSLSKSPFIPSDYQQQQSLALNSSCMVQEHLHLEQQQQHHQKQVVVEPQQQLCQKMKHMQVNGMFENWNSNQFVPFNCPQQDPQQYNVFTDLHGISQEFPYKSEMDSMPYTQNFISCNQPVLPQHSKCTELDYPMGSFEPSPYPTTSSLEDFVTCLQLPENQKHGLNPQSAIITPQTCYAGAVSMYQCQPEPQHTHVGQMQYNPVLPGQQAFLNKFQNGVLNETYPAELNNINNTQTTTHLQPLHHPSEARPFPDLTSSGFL
Chain of Cellular tumor antigen p53 (Homo sapiens) (P04637 whole entry, looked up): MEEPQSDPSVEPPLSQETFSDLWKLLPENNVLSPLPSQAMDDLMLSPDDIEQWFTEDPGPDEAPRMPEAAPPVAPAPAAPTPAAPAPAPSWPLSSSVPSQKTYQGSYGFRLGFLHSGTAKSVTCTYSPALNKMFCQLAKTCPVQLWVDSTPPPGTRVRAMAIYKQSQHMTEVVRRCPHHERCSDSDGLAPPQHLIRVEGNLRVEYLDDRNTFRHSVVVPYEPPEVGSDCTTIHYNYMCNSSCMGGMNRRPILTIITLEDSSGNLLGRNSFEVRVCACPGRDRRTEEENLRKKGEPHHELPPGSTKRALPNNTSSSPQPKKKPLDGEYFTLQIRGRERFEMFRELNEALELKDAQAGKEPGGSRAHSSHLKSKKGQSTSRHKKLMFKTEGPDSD
Chain of Transcription factor Sp1 (Homo sapiens) (P08047 whole entry, looked up): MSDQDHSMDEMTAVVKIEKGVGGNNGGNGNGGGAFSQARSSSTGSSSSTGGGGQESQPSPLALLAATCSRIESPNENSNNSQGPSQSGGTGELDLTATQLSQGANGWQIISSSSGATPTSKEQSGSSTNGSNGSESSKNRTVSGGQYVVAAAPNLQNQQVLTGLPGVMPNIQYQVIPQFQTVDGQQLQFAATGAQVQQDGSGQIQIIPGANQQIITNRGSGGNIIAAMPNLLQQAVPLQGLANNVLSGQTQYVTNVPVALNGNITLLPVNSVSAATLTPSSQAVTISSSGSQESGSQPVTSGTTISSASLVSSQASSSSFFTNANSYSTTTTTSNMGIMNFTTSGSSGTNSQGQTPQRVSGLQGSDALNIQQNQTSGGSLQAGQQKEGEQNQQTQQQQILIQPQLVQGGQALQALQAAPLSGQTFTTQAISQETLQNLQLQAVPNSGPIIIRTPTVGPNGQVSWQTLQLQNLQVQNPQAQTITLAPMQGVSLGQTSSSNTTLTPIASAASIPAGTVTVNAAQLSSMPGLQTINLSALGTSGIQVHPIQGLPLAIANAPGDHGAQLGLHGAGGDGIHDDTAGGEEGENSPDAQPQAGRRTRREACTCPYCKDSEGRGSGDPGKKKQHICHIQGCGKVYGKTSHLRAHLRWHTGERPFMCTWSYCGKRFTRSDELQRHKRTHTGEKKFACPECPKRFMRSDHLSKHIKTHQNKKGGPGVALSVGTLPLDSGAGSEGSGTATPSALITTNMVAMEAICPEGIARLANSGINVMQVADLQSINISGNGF
Chain of Signal transducer and activator of transcription 3 (Homo sapiens) (P40763 whole entry, looked up): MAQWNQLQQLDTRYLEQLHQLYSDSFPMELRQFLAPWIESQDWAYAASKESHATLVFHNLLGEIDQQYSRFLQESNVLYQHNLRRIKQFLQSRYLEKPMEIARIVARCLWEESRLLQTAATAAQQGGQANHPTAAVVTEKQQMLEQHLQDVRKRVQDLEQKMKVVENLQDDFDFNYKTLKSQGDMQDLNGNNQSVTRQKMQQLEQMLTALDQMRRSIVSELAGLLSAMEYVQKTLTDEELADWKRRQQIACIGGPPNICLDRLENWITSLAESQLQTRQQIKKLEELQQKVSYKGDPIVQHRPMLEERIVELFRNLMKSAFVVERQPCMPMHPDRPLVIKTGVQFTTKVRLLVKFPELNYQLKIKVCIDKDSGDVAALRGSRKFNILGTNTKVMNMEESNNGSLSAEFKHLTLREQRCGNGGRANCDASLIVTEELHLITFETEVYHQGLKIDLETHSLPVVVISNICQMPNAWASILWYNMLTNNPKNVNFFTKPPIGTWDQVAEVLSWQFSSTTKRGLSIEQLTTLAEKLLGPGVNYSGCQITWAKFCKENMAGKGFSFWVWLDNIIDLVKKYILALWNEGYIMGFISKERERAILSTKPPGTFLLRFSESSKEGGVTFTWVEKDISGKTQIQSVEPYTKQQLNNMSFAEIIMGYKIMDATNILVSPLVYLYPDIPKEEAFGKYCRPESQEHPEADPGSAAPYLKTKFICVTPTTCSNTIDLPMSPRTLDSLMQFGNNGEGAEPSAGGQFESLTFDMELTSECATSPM
Chain of Transcriptional activator Myb (Homo sapiens) (P10242 whole entry, looked up): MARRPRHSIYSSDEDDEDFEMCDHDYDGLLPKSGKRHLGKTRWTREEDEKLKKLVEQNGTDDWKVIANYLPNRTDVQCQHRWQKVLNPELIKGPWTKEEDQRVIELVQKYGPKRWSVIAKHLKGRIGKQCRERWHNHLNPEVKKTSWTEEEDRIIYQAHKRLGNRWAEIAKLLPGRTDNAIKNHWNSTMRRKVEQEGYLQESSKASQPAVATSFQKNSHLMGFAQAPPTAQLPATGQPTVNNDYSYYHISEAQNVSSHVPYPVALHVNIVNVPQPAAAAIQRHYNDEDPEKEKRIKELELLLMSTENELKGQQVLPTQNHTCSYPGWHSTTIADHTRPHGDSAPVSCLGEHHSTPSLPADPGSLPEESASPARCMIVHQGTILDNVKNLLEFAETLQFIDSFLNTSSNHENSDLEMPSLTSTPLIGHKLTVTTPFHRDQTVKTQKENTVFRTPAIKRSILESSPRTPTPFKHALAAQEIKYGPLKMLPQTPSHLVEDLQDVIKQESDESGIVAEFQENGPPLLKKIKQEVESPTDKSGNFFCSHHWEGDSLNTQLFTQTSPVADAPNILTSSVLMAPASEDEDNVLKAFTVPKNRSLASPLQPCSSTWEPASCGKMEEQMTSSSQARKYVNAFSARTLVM
Chain of Myc proto-oncogene protein (Homo sapiens) (P01106 whole entry, looked up, the tested form may be a part): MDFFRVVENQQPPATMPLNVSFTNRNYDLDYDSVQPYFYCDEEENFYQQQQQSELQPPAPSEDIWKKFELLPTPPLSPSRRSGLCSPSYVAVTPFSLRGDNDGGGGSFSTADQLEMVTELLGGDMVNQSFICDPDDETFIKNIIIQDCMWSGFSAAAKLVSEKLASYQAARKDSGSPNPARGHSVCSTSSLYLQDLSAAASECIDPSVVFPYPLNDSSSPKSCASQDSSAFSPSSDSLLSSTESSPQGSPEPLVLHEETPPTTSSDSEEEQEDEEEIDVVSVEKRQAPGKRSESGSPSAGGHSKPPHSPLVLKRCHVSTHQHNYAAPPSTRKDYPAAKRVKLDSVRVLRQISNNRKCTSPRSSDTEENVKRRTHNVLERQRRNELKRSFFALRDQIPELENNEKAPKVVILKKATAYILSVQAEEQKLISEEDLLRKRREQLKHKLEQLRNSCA
Chain of Hypoxia-inducible factor 1-alpha (Homo sapiens) (Q16665 whole entry, looked up): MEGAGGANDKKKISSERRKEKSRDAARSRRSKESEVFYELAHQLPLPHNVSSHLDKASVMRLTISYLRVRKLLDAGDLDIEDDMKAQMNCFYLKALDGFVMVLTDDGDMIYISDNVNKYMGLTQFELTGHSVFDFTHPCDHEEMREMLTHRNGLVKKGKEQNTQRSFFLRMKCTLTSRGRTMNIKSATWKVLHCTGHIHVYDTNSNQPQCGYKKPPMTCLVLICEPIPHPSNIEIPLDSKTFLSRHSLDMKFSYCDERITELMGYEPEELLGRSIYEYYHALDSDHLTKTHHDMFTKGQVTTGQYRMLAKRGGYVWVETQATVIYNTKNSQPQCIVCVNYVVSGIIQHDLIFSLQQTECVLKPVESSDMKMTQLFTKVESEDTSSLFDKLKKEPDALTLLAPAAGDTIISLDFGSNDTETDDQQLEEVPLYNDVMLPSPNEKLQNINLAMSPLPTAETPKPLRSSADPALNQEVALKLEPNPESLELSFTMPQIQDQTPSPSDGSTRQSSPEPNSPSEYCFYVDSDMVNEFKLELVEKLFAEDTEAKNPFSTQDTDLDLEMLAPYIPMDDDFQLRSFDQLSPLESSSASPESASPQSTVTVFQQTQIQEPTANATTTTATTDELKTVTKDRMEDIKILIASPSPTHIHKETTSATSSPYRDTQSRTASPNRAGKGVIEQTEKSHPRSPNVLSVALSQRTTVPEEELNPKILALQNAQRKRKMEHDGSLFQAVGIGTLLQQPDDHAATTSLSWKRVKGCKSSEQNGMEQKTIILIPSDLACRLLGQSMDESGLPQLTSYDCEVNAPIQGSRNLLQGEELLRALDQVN

In the case of `CC1CCC(=O)O1` (stereo unspecified), the molecule was called inactive in assay [1], in assay [2], in assay [3], in assay [4], in [5] and in [6]. The result in [7], in assay [8], in [9], in assay [10], in [11] and in [12] was inactive. Also, the result in [13], in assay [14], in assay [15] and in [16] was inactive.
For the molecule `CCCCCCCCCCCC#N`, the outcome in assay [17], in [1], in assay [2], in assay [5], in assay [6] and in assay [7] was inactive. Moreover, the call in assay [8], in assay [9], in assay [18], in [11], in [12] and in assay [15] was inactive. For the same molecule, the outcome in assay [16] was inactive. Besides, the AC50 in assay [3] is 76.4 µM (active); in assay [10], 173 µM (active); in assay [19], 169 µM (active); in [13] it was 73.4 µM (active); in assay [14] it was 141 µM (active); in assay [20], 80.6 µM (active).
Turning to `N#CCCCCC#N`, the molecule was classed as inactive in assay [17], in assay [1], in assay [2], in [3], in assay [4] and in [5]. For the same molecule, the outcome in assay [6], in assay [7], in assay [8], in assay [9], in assay [10] and in assay [11] was inactive. For the same molecule, the molecule was classed as inactive in [19], in assay [12], in assay [13], in assay [14], in assay [15] and in assay [16].
With `Oc1ccc(C2(c3ccc(O)cc3)c3ccccc3-c3ccccc32)cc1`, the result in assay [17], in [1], in [4], in [6], in [7] and in assay [8] was inactive. The molecule was called inactive in [18], in [11], in [12], in assay [13] and in assay [20]. Further, the AC50 was 11.1 µM (active) in assay [2]; 17.2 µM (active) in [5]; 5 µM (active) in assay [9]; 13.6 µM (active) in assay [10]; 9.82 µM (active) in assay [14]; 17.2 µM (active) in assay [15]. Moreover, the AC50 in [16] is 67.8 µM (active).
